Article PMC5540273 (PLoS ONE, 2017)

What was measured:
Conditions in all cases: concentration: 1 μM, replicates: in singlicate; n = 1
[1] = test system: PAK6
[2] = test system: PAK7
[3] = test system: T1, PCTK1
T1 construct: gene CDK16

[4] = test system: T2, PCTK2
T2 construct: gene CDK17

[5] = test system: T3, PCTK3
T3 construct: gene CDK18

[6] = test system: PDGFRA
[7] = test system: PDGFRB
[8] = test system: PDPK1
[9] = test system: PFTAIRE2
[10] = test system: T4, PFTK1
T4 construct: gene CDK14

[11] = test system: PHKG1
[12] = test system: PHKG2
[13] = test system: PIK3C2B
[14] = test system: PIK3C2G
[15] = test system: PIK3CA
[16] = test system: PIK3CB
[17] = test system: PIK3CD
[18] = test system: PIK3CG
[19] = test system: T5, PIK4CB
T5 construct: gene PI4KB

[20] = test system: PIKFYVE
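Further: KINOMEscan kinase panel screen.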

Row | Compound | %Inh [1] [%] | %Inh [2] [%] | %Inh [3] [%] | %Inh [4] [%] | %Inh [5] [%] | %Inh [6] [%] | %Inh [7] [%] | %Inh [8] [%] | %Inh [9] [%] | %Inh [10] [%] | %Inh [11] [%] | %Inh [12] [%] | %Inh [13] [%] | %Inh [14] [%] | %Inh [15] [%] | %Inh [16] [%] | %Inh [17] [%] | %Inh [18] [%] | %Inh [19] [%] | %Inh [20] [%]
1 | Cl.Oc1ccc(-c2nc(-c3ccccc3)[nH]c2-c2ccncc2)cc1 [SB-428218] | 0 | 0 | 4 | 0 | 20 | 0 | 13 | 0 | 0 | 21 | 49 | 0 | 0 | 0 | 0 | 0 | 0 | 0 | 0 | 46
2 | COc1cc(Nc2nccc(N3CCC(NC(=O)Nc4cc(C)ccc4C)C3)n2)cc(OC)c1OC (centres unmarked) [GSK1379762] | 0 | 0 | 9 | 24 | 33 | 8 | 42 | 11 | 24 | 21 | 3 | 0 | 0 | 0 | 0 | 0 | 39 | 0 | 15 | 0
3 | Cc1cc(-c2ccc3c(c2)CC[C@@H](N[C@@H](C)c2ccccc2)C3)cnc1N.Cl [GW412617] | 5 | 15 | 6 | 0 | 0 | 0 | 75 | 22 | 6 | 0 | 21 | 3 | 0 | 0 | 1 | 0 | 0 | 0 | 1 | 0
4 | O=C1NC(=O)C(N2CCc3ccccc32)=C1c1ccccc1Cl [SB-373598] | 55 | 0 | 3 | 1 | 17 | 0 | 4 | 32 | 9 | 0 | 0 | 23 | 1 | 0 | 0 | 0 | 10 | 12 | 0 | 0
5 | O=C(O)COc1ncnc2cc(-c3ccc4[nH]ncc4c3)sc12 | 0 | 7 | 17 | 0 | 0 | 45 | 31 | 0 | 0 | 12 | 13 | 3 | 0 | 23 | 0 | 47 | 5 | 0 | 35 | 12
6 | COc1cc2ncn(-c3cc(OCC4CCCO4)c(C(N)=O)s3)c2cc1OC (centres unmarked) [GSK204607] | 0 | 12 | 0 | 0 | 0 | 0 | 32 | 0 | 1 | 24 | 0 | 3 | 0 | 0 | 0 | 0 | 0 | 19 | 0 | 0
7 | Cc1cccc(-c2nc(Nc3ccc4[nH]ncc4c3)c3ccccc3n2)n1 [GW857175] | 4 | 0 | 23 | 2 | 15 | 19 | 0 | 39 | 0 | 9 | 0 | 16 | 8 | 43 | 0 | 7 | 18 | 0 | 23 | 85
